Among the data in PubChem BioAssay (NCI) are growth values, retold here.

Structures are written as SMILES. Compounds without any hit were thinned out: in the full panel of roughly 83,000, 20% have a hit.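 48-hour exposure, single concentration, 96-well plates; percent growth endpoint where 0 means no net growth. Active: below 10.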 Unmarked numbers belong to inactive results. The source made the active and inactive calls.

Test systems include NCI-H226 lung; NCI-H322M lung; HOP-62 NSCLC; NCI-H460 lung; HOP-92 NSCLC; NCI-H522 lung; A549/ATCC NSCLC; 786-0 renal; COLO 205 colon; DU-145 prostate.
Assay in all cases: NCI-60 one-dose screen, 48 h (100 = growth as untreated, 0 = no growth, -100 = all killed)
Common to all, as to settings: 10 µM unless noted

Regarding `CCN1C(=S)N(c2ccccc2)C2NC(=O)N(/N=C/C=C/c3ccccc3OC)C21` (stereo not given), the growth in the test with NCI-H226 lung was 98.9%; in the test with NCI-H322M lung, 94.9%; in the test on HOP-62 NSCLC it was 80.6%; in the test with NCI-H460 lung, 89.2%; in the test with HOP-92 NSCLC, 72.3%; in the test with NCI-H522 lung it was 89%. Moreover, the growth in the test on A549/ATCC NSCLC is 87.9%; with 786-0 renal, 96.1%; with COLO 205 colon, 122%; in the test with DU-145 prostate, 101%.

In the case of `CSCCC(C(=O)O)N1C(=O)/C(=C/c2ccc(O)c(O)c2)SC1=S` (stereo not given), the growth is 107% in the test on NCI-H226 lung; 91.8% with NCI-H322M lung; 100% with HOP-62 NSCLC; 109% with NCI-H460 lung; 108% in the test with HOP-92 NSCLC; 102% in the test with NCI-H522 lung. Also, the growth with A549/ATCC NSCLC is 108%; with 786-0 renal, 94.4%; in the test on COLO 205 colon, 123%; in the test with DU-145 prostate it was 108%.

For the molecule `O=[N+]([O-])c1ccc(O)c2ncccc12`, the growth in the test on NCI-H226 lung was 48.7%; in the test on NCI-H322M lung, 39.1%; in the test on HOP-62 NSCLC it was 19.1%; in the test with NCI-H460 lung it was 10.3%; in the test on HOP-92 NSCLC, 40.1%; in the test on NCI-H522 lung, 21.2%. For the same molecule, the growth with A549/ATCC NSCLC is 27%; in the test on 786-0 renal, 42.4%; with COLO 205 colon, 46.5%; in the test with DU-145 prostate, 43.3%.

In the case of `CCCC(=O)NC(c1ccc2c(c1)OC(F)(F)O2)c1cc(C)c2cccnc2c1O` (stereo not given), the growth in the test on NCI-H226 lung is 10.8%; with NCI-H322M lung, 34.2%; in the test with HOP-62 NSCLC, 15.9%; in the test on NCI-H460 lung it was -4.44% (active); in the test on HOP-92 NSCLC, 33.5%; with NCI-H522 lung, 18.2%. Moreover, the growth in the test on A549/ATCC NSCLC was 16.5%; in the test on 786-0 renal, 0.74% (active); in the test on COLO 205 colon, 21.1%; with DU-145 prostate, 26%.

On to `O=c1[nH]c2ccccc2cc1CSc1ccccc1Nc1nccc(-c2ccc(C(F)(F)F)cc2)n1`, for which the growth with NCI-H226 lung is 56.8%; with NCI-H322M lung, 90.5%; in the test on HOP-62 NSCLC, 78.5%; in the test with NCI-H460 lung, 40.8%; in the test with HOP-92 NSCLC, 20.5%; in the test on NCI-H522 lung, 80%. Moreover, the growth was 57.6% in the test with A549/ATCC NSCLC, 45.4% in the test with 786-0 renal, 104% in the test with COLO 205 colon and 73.4% in the test with DU-145 prostate.

For `C#C[C@]1(O)CC[C@H]2[C@@H]3CC=C4c5sc(Nc6ccc(Cl)cn6)nc5CC[C@]4(C)[C@H]3CC[C@@]21C`, the growth in the test with NCI-H226 lung was 77.1%; in the test on NCI-H322M lung, 82.3%; with HOP-62 NSCLC, 34.8%; in the test on NCI-H460 lung it was 28.3%; in the test with HOP-92 NSCLC it was 59.5%; in the test with NCI-H522 lung it was 67.7%. Also, the growth with A549/ATCC NSCLC is 50.3%; in the test with 786-0 renal it was -78.8% (active); in the test with COLO 205 colon, 88.8%; with DU-145 prostate, 63.4%.

For `CS(=O)(=O)c1ccc(-c2nc3ccccn3c2/C=N/Nc2nc(-c3ccc(Cl)cc3)cs2)cc1`, the growth was 108% in the test on NCI-H226 lung; 111% in the test with NCI-H322M lung; 109% in the test with HOP-62 NSCLC; 102% with NCI-H460 lung; 96.4% in the test on HOP-92 NSCLC; 96.2% with NCI-H522 lung. Besides, the growth was 98.2% in the test with A549/ATCC NSCLC, 79.8% with 786-0 renal, 112% in the test on COLO 205 colon and 106% in the test with DU-145 prostate.

For the molecule `N#Cc1c(-c2ccc(Cl)cc2)nc(SCc2ccccc2)nc1N1CCNCC1`, the growth is 89.4% in the test on NCI-H226 lung; 79.6% with NCI-H322M lung; 78.9% in the test on HOP-62 NSCLC; -45.6% (active) in the test on NCI-H460 lung; 21.8% in the test with HOP-92 NSCLC; 92.4% in the test with NCI-H522 lung. In addition, the growth in the test with A549/ATCC NSCLC was 66.7%; with 786-0 renal it was 64.3%; in the test on COLO 205 colon, -8% (active); with DU-145 prostate it was 63.8%.

Consider `O=C(N/N=C/c1ccco1)c1[nH]c2ccc(Br)cc2c1-c1ccccc1`, for which the growth was 50.1% in the test on NCI-H226 lung; 42.1% with NCI-H322M lung; 35.4% in the test on HOP-62 NSCLC; 2.19% (active) in the test on NCI-H460 lung; 48.7% in the test on HOP-92 NSCLC; -39.7% (active) with NCI-H522 lung. The growth is 35.4% with A549/ATCC NSCLC, 16.4% in the test on 786-0 renal, -35.2% (active) in the test with COLO 205 colon and 13.4% in the test on DU-145 prostate.

With `NS(=O)(=O)c1cccc(Nc2nc(SCC(=O)c3ccc(Br)cc3)nc3ccccc23)c1`, the growth with NCI-H226 lung is 4.97% (active); in the test on NCI-H322M lung, 97.6%; in the test with HOP-62 NSCLC, 59.5%; in the test on NCI-H460 lung, 38.5%; in the test on HOP-92 NSCLC, 38.2%; in the test with NCI-H522 lung, 40.8%. Moreover, the growth was 60.3% with A549/ATCC NSCLC, 14.2% in the test with 786-0 renal, 75.8% in the test with COLO 205 colon and 69.4% in the test with DU-145 prostate.

As for `Nc1cc(-c2c[nH]c3ccc(Cl)cc23)nc2cc(-c3c[nH]c4ccc(Cl)cc34)nn12`, the growth in the test on NCI-H226 lung is 71.3%; in the test with NCI-H322M lung, 56.8%; with HOP-62 NSCLC, 85.7%; in the test on NCI-H460 lung it was 12.1%; in the test with HOP-92 NSCLC, 28.9%; in the test with NCI-H522 lung it was 28.8%. Moreover, the growth in the test with A549/ATCC NSCLC was 44.2%; in the test with 786-0 renal it was 60.5%; with COLO 205 colon, 93.2%; in the test with DU-145 prostate, 53.4%.

As for `C#Cc1nc(C2=C(C)/C(=N/OCc3ccccc3)CC2)cs1`, the growth in the test on NCI-H226 lung is 48.4%; with NCI-H322M lung it was 92.6%; with HOP-62 NSCLC, 55.6%; in the test on NCI-H460 lung, 39.6%; with HOP-92 NSCLC, -79.2% (active); in the test with NCI-H522 lung it was -56.9% (active). The growth was 84.5% with A549/ATCC NSCLC, -95.7% (active) in the test with 786-0 renal, 83.5% in the test on COLO 205 colon and 88.5% in the test with DU-145 prostate.

For the molecule `CC(C)(C)Nc1nc2c(OCCc3ccccc3)cccn2c1-c1ccccc1Cl`, the growth in the test on NCI-H226 lung was -0.3% (active); with NCI-H322M lung, 8.57% (active); in the test on HOP-62 NSCLC, -22.1% (active); with NCI-H460 lung, 0.335% (active); with HOP-92 NSCLC it was -74.8% (active); with NCI-H522 lung, -13.4% (active). Besides, the growth in the test on A549/ATCC NSCLC was 11.6%; with 786-0 renal it was 6.01% (active); in the test with COLO 205 colon it was -76.6% (active); with DU-145 prostate, 21.1%.

With `Oc1c(Cl)cc(Cl)c2ccc(CN3CCCCC3)nc12`, the growth was 48.6% in the test with NCI-H226 lung; 37.9% in the test with NCI-H322M lung; 48.1% in the test on HOP-62 NSCLC; 22.2% with NCI-H460 lung; 48.6% with HOP-92 NSCLC; 34% in the test with NCI-H522 lung. The growth in the test on A549/ATCC NSCLC is 44.7%; in the test on 786-0 renal it was 36.1%; with COLO 205 colon it was 79.9%; in the test on DU-145 prostate it was 44%.
